Inconclusive results are not listed. Activity calls are given as the source filed them. Calls follow the shape of the dose curve; as a rule, active = well fitted inhibition curve with a large enough effect; inconclusive = small, poorly fitted or top-dose-only effect; inactive = flat fitted curve, though single readings scatter.
What was measured:
CRL-7250 = normal cell line; test: Cytotoxic Profiling of Annotated Libraries Using Quantitative High-Throughput Screening (AID 1296008); settings: Five cell lines viability, CellTiter-Glo ATP luminescence, 48-72 h; max response: active compounds read low; also: potency is read from the fitted curve at half-maximal effect; as to max response: % is scaled to controls: 0 for no effect and ±100 for the full control effect
Outline: (§1)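 Compounds were pin-transferred onto cells and incubated 48 or 72 hr at 37 degree Celsius, 95% humidity. CellTiter-Glo was added, plates sat 10 min at room temperature, then ATP-coupled luminescence was imaged as the viability read-out.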

HEK293 = test: as above; settings: Five cell lines viability, CellTiter-Glo ATP luminescence, 48-72 h; max response: active compounds read low
Outline: as §1

HaCat [1] = test: as above; settings: Five cell lines viability, CellTiter-Glo ATP luminescence, 48-72 h; max response: active compounds read low
Outline: as §1

NIH3T3 = test: as above; settings: Five cell lines viability, CellTiter-Glo ATP luminescence, 48-72 h; max response: active compounds read low
Outline: as §1

HACAT [2] = test: qHTS assay to identify novel small-molecules to repurpose for Merkel cell carcinoma treatment (AID 1296009); settings: MCC and control cell lines, CellTiter-Glo viability, 72 h; at 44.8 µM (top of the series) unless noted
Outline: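 Viability readout: ATP luminescence (CellTiter-Glo) after 72 hr drug exposure at 37 degree celsius. Dose-response format was 8 points for NPC and 11 points for MIPE; data normalized to in-plate controls.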
Also: nearly all actives have a fitted effect of over 60% in size.

COC1=CC(=O)C[C@@H](C)[C@@]12Oc1c(Cl)c(OC)cc(OC)c1C2=O
inactive: max response (CRL-7250) -44.3% | max response (HEK293) -102% | max response (HaCat [1]) -90.1% | max response (NIH3T3) -50.9%

CS(=O)(=O)c1ccc(Oc2cc(F)cc(C#N)c2)c2c1[C@H](O)C(F)(F)C2
inactive: outcome (CRL-7250) | max response (HEK293) 1.03% | max response (HaCat [1]) -0.258% | max response (NIH3T3) -14.9%

CC(C)c1ccccc1OC(=O)NCCc1ccc2ccccc2c1
inactive: max response (CRL-7250) -4.95% | max response (HEK293) 2.54% | max response (HaCat [1]) 3.54% | max response (NIH3T3) 3.78%

COc1cc(O)c2c(c1)C1OC1C[C@H](O)[C@H](O)C(=O)/C=C\C[C@H](C)OC2=O (stereo partly drawn)
active: Potency (CRL-7250) 20.6 µM | Potency (HEK293) 3.66 µM | Potency (HaCat [1]) 8.2 µM | Potency (NIH3T3) 2.06 µM

CC(=O)C1=C(O)C=C2Oc3c(C(C)=O)c(O)c(C)c(O)c3[C@]2(C)C1=O
inactive: outcome (CRL-7250) | max response (HEK293) 0.521% | outcome (HaCat [1]) | outcome (NIH3T3) | outcome (HACAT [2])

COc1cc(N2CCC(O)CC2)ccc1Nc1nc(Nc2ccccc2S(=O)(=O)C(C)C)c2[nH]cnc2n1
active: Potency (HEK293) 5.8 µM | Potency (HaCat [1]) 18.4 µM | Potency (NIH3T3) 7.31 µM
inactive: max response (CRL-7250) -7.74%

COC(=O)C1=CO[C@@H](O[C@@H]2O[C@H](CO)[C@@H](O)[C@H](O)[C@H]2O)[C@H]2[C@@H]1C=C[C@]21C=C([C@H](C)OC(=O)/C=C/c2ccc(O)cc2)C(=O)O1
active: Potency (CRL-7250) 1.22 µM | Potency (HEK293) 1.72 µM | Potency (HaCat [1]) 3.85 µM | Potency (NIH3T3) 3.06 µM

CC(=O)OC(C)(C)/C=C/C(=O)C(C)(O)C1C(O)CC2(C)C3CC=C(C(C)(C)C(=O)O)C(CC(=O)O)C3(C)C(=O)CC12C (stereo not drawn)
inactive: max response (CRL-7250) 2% | max response (HEK293) -1.12% | outcome (HaCat [1]) | outcome (NIH3T3) | outcome (HACAT [2]) inactive [at 17.4 µM]

CC1CC(=O)C2=C(C1)C1OC1C1(O)C2C(=O)c2cccc(O)c2C1O (stereo not drawn)
inactive: max response (CRL-7250) -42.8% | max response (HEK293) -91.9% | max response (HaCat [1]) -53.4% | max response (NIH3T3) -27%

CC[C@H]1CN(c2nc(N)c(C(N)=O)nc2Cl)CCN1C1CCN(Cc2ccc(Cl)cc2)CC1
inactive: max response (CRL-7250) 4.79% | max response (HEK293) -6.38% | outcome (HaCat [1]) | max response (NIH3T3) 0.303% | outcome (HACAT [2])

Cc1cccc(CC(=O)N2CCc3c2ccc(-c2cn(C)c4ncnc(N)c24)c3F)n1
active: Potency (CRL-7250) 1.84 µM | Potency (HEK293) 5.8 µM
inactive: outcome (HaCat [1]) | max response (NIH3T3) 3.48% | outcome (HACAT [2])

COC(=O)c1cc2c(C(F)(F)F)cc(-c3ccccc3)cc2n1O
inactive: max response (CRL-7250) -4.54% | max response (HEK293) 0.379% | outcome (HaCat [1]) | outcome (NIH3T3) | outcome (HACAT [2])

C[C@@H]1CN(CC(=O)N2CC(C)(C)c3ncc(Cc4ccc(F)cc4)cc32)[C@@H](CN2CCOC[C@H]2C)CN1
inactive: max response (CRL-7250) -4.83% | max response (HEK293) -21.9% | outcome (HaCat [1]) | outcome (NIH3T3) | outcome (HACAT [2])

CC(C)c1cc2c(N3CCN(C4=NCC(C)(C)S4)CC3)ncnc2s1
active: Potency (CRL-7250) 3.66 µM | Potency (HEK293) 1.3 µM
inactive: outcome (HaCat [1]) | max response (NIH3T3) -29.7% | outcome (HACAT [2])

N#Cc1cc(-c2ccnc(Nc3ccc(N4CCOCC4)cc3)n2)ccc1OC1CCOCC1
active: Potency (CRL-7250) 4.11 µM | Potency (HEK293) 7.31 µM | Potency (NIH3T3) 11.6 µM
inactive: outcome (HaCat [1]) | outcome (HACAT [2])

COc1cc(N2CCC(N)CC2)ccc1Nc1ncc(Cl)c(-c2c[nH]c3ccccc23)n1
active: Potency (CRL-7250) 6.51 µM | Potency (HEK293) 4.61 µM | Potency (HaCat [1]) 5.17 µM | Potency (NIH3T3) 2.31 µM

CC(C)NCCCn1c(Sc2cc3c(cc2I)OCO3)nc2c(N)ncnc21
active: Potency (CRL-7250) 0.411 µM | Potency (HEK293) 0.184 µM | Potency (HaCat [1]) 0.231 µM | Potency (NIH3T3) 0.291 µM

CCC(CC)C(=O)OC12C(OC(=O)C(C)C)C(C)C3(O)C(C=C(CO)CC4(O)C(=O)C(C)=CC43)C1C2(C)C (stereo not drawn)
inactive: max response (CRL-7250) 0.624% | max response (HEK293) -5.82% | outcome (HaCat [1]) | outcome (NIH3T3) | outcome (HACAT [2]) inactive [at 17.4 µM]

C=C[C@@]12COC(=O)C(=C)[C@@H]1[C@@H](O)[C@H](C(=C)C(=O)OC)[C@@H](O)C2
inactive: max response (CRL-7250) -65.9% | max response (HEK293) -86.5% | max response (HaCat [1]) -29% | max response (NIH3T3) -16.2%

C=CC(=O)Nc1ccc(CN2C(=O)N(c3cc(OC)cc(OC)c3)Cc3cnc(Nc4ccc(N5CCN(C)CC5)cc4)nc32)cc1
active: Potency (CRL-7250) 0.411 µM | Potency (HEK293) 11.6 µM | Potency (HaCat [1]) 5.17 µM | Potency (NIH3T3) 8.2 µM

C=C1C(=O)O[C@@H]2C3C(=C(C)[C@@H](O)[C@@H](OC(=O)/C(=C/C)COC(C)=O)[C@@H]12)C(=O)[C@H]1O[C@@]31C (stereo partly drawn)
active: Potency (CRL-7250) 6.32 µM | Potency (HEK293) 1 µM | Potency (HaCat [1]) 3.17 µM | Potency (NIH3T3) 2.24 µM

— PubChem BioAssay (NCATS)
